# Bioassay records as filed in PubChem BioAssay.
# This is a sample that favours compounds with a hit; in the whole collection about 19% have one here.
# TDP1 cell CPT = qHTS for Inhibitors of human tyrosyl-DNA phosphodiesterase 1 (TDP1): qHTS in cells in presence of CPT | chicken DT40 Tdp1-/-;hTDP1 cells + 20 nM CPT, ATP luminescence, 48 h | Potency, µM (titrated, usually from 46.2 µM), for inactives: top-dose activity change, negative = growth inhibition, usual class: inhibitors | actives 12% (n = 420,000) | AID 686979, 2013; further: potency means the concentration at half of the fitted maximal effect; on the % scale 0 is the no-effect control and ±100 the full control effect; nearly all actives have a fitted effect of over 55% in size
#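 Chicken DT40 Tdp1-/- cells stably complemented with human TDP1 were seeded at 400 cells/well in medium containing 20 nM camptothecin, exposed to pin-transferred compounds, and grown at 37 °C for at least 48 hr. Viability was read as ATP luminescence.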
# TGFb SMAD3 inh = qHTS for Inhibitors of TGF-b | AID 588855, 2011 | actives 1.2% (n = 410,000) | Potency, µM (highest dose often 46.1 µM), without a hit: at the highest dose activity, negative = inhibition, usual class: inhibitors | HepG2 CAGA-GFP TGF-b/SMAD3 reporter, GFP fluorescence, 18 h; TGF-beta stimulated, 500 pg/mL final; further: potency means the concentration at half of the fitted maximal effect; on the % scale 0 is the no-effect control and ±100 the full control effect; nearly all actives have a fitted effect of over 65% in size
#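 Cell-based qHTS in HEPG2 carrying a CAGA-GFP Smad reporter; compounds added before 500 pg/mL final TGF-beta, 18 h incubation at 37 degrees C, GFP fluorescence quantified per cell by imaging cytometry.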
# HepG2 tox = qHTS for Inhibitors of TGF-b: Cytotox Counterscreen. HepG2 CAGA-GFP viability, ATP luminescence, 18 h. Potency, µM (highest dose often 46.1 µM), for the others: at the highest dose activity change, negative = cytotoxicity, usual class: cytotoxic. actives 0.76% (n = 410,000). AID 588856, 2011; further: potency means the concentration at half of the fitted maximal effect
#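 HepG2 CAGA-GFP cells (1000/well, DMEM with 1% FBS) received compound, then TGF-beta at 500 pg/mL final, and were incubated 18 hours at 37 degrees C. Viability was read by CellTiter-Glo luminescence. Media-only wells were set as complete cell-killing and DMSO as no toxicity.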
# IL1B secr inh = qHTS for Inhibitors of Inflammasome Signaling: IL-1-beta AlphaLISA Primary Screen; THP-1 LPS/ATP IL-1B secretion, AlphaLISA, 16 h; stronger effect = lower value; activity change, % at 57.5 µM; actives 4.7% (n = 360,000); AID 743279, 2014; in the data active means activity change below about -50%; inconclusive means mostly about -30% to -49%; further: on the % scale 0 is the no-effect control and ±100 the full control effect
#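 THP-1 cells pretreated 1 hr with compounds (up to 57.5 uM final), then stimulated with LPS (250 ng/mL final) plus ATP (1.25 mM final); secreted IL-1B measured by AlphaLISA after 16 hr, decreased signal indicating inhibition.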
# TDP1 inh = qHTS Assay for Inhibitors of Tyrosyl-DNA Phosphodiesterase (TDP1). Tyrosyl-DNA phosphodiesterase 1 (Homo sapiens), Q9NUW8. recombinant TDP1, AlphaScreen DNA substrate cleavage. Potency, µM (top dose mostly 130 µM), inactives show top-dose activity change, negative = inhibition, usual class: inhibitors. actives 0.28% (n = 350,000); further: potency means the concentration at half of the fitted maximal effect; on the % scale 0 is the no-effect control and ±100 the full control effect; nearly all actives have a fitted effect of over 40% in size
# Target sequence (Q9NUW8 whole entry, looked up): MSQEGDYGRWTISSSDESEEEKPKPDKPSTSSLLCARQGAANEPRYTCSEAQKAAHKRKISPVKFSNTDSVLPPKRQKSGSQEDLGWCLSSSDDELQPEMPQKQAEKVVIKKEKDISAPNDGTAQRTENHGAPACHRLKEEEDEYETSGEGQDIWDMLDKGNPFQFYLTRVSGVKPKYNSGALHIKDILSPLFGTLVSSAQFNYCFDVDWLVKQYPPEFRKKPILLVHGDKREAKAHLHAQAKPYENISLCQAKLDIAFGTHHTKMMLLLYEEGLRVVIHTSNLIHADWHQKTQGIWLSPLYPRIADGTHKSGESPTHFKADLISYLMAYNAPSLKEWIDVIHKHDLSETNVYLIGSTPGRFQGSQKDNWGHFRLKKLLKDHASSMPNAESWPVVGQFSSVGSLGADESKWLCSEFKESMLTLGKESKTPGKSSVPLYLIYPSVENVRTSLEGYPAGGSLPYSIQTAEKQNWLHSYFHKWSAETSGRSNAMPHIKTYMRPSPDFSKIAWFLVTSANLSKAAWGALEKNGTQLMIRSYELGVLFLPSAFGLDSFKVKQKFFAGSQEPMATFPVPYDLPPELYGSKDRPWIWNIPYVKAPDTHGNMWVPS
#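 Tdp1 1 nM final; 15 min RT w/ cpd; substrate 15 nM, 5 min; beads 10 ug/ml, 10 min; AlphaScreen read. Neg ctrl: no enzyme.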
# TDP1 cell noCPT = qHTS for Inhibitors of human tyrosyl-DNA phosphodiesterase 1 (TDP1): qHTS in cells in absence of CPT; DT40 Tdp1-/- hTDP1 cells, no CPT, ATP luminescence, 48 h; Potency, µM (series often up to 46.2 µM), inactives show top-dose activity change, negative = growth inhibition, most hits filed as inhibitors; actives 15% (n = 420,000); AID 686978, 2013; further: potency means the concentration at half of the fitted maximal effect; on the % scale 0 is the no-effect control and ±100 the full control effect; nearly all actives have a fitted effect of over 55% in size
#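 Readout: luminescence from CellTiter-Glo after 30 min in the dark at RT. Cells: DT40 Tdp1-/- with stable hTDP1, 400/well. Exposure: compounds alone, ≥48 hr, 37 °C.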
# * = called active by the depositor; ? = inconclusive; / = no result given; ! = not active in a repeat; [ ] = dose if it differs, or a comment. Unless noted, the call rests on the fitted dose curve; in most records, active means well fitted curve in the direction sought with a large enough effect; inconclusive means small, poorly fitted or top-dose-only effect, or another doubt; inactive means no such curve, though single readings can be large; an effect the other way counts as inactive or inconclusive.
SMILES,TDP1 cell CPT,TGFb SMAD3 inh,HepG2 tox,IL1B secr inh,TDP1 inh,TDP1 cell noCPT
C[C@@H](N)[C@@H](O)c1ccccc1,-6.3%[21.1 µM],/,/,/,/,-2.1%[21.1 µM]
O=c1[nH]c2ccccc2n1CCCN1CCC(n2c(=O)[nH]c3cc(Cl)ccc32)CC1,?,?,-38.8%,?,5.5%,23.7µM*!
CCCCN1C(=O)NC(=O)C2(Cc3cc(C)ccc3N(C)C2)C1=O (stereo not drawn),?,-1.4%,6.9%,9.4,11.9%,13µM*
COC(=O)C1=C(c2cccc(OCc3ccccc3)c2)C[C@@H]2CC[C@H]1N2C(=O)NCc1ccc(C(C)(C)C)cc1,?,-10.5%,-0.1%,-16.4,1.2%,20.6µM*
CN(CC(=O)Nc1ccccc1-c1ccccc1)C1CCCCC1,23.1µM*,-26.5%,-2.9%,-10.2,0.0%,?
Cc1cccc(Cn2cccc(C(=O)Nc3nnc(C)s3)c2=O)c1,-19.3%,?,-10.7%,/,5.2%,-21.9%
Oc1ccc(Cl)cc1Cc1cc(Cl)ccc1O,14.6µM*,?,-74.2%,2.0,-2.9%,14.6µM*
Nc1ncnc2c1ncn2[C@@H]1O[C@H](COP(=O)(O)OP(=O)(O)OP(=O)(O)O)[C@H]2OC3(O[C@H]21)C([N+](=O)[O-])=CC(=[N+]([O-])[O-])C=C3[N+](=O)[O-] (stereo partly drawn),/,/,/,/,-6.1%,/
COc1cc(CN2C(=O)NC(=O)C3(Cc4cc(C)ccc4N(C)C3)C2=O)cc(OC)c1 (stereo not drawn),?,4.1%,-2.6%,36.8,3.1%,0.0103µM*
Cc1cnc(SCc2ccccn2)nc1C1CCCN(C(=O)c2scc3c2CCCC3)C1 (stereo not drawn),11.6µM*,/,/,/,/,10.3µM*
C=C1[C@@H](C)[C@H]2[C@H](Cc3ccccc3)NC(=O)[C@]23[C@H](OC(C)=O)/C=C/[C@](C)(O)C(=O)[C@@H](C)C/C=C/[C@H]3[C@@H]1O,0.181µM*,/,/,/,6.2%,0.143µM*
N#Cc1cc([N+](=O)[O-])ccc1NC(=O)c1cccn(Cc2cccc(F)c2)c1=O,-18.5%,6.0%,-15.1%,/,2.6%,-4.8%
C=C1CCC(O)C/C1=C/C=C1\CCC[C@]2(C)[C@@H]([C@H](C)CCCC(C)C)CC[C@@H]12 (stereo partly drawn),/,/,/,/,11.5%,/
Cc1cc(C)cc(OCCOc2cccc(C=C3C(=O)NC(=O)NC3=O)c2)c1,18.4µM*,-15.2%,-18.2%,14.3,79.4µM*,?
Cc1ccc(CN2CCCC(C(=O)c3sccc3C)C2)o1 (stereo not drawn),3.2%,-12.2%,-15.6%,-9.5,2.7%,20.6µM*
OC(c1ccc(F)cc1)(c1ccc(F)cc1)[C@@H]1CCCN1,?,19.5%,-24.1%,-26.6,2.9%,16.4µM*
C[C@]12CCC3C(CC[C@H]4CC(O)CC[C@]34C)C1CC/C2=N/NC(=O)c1ccncc1 (stereo partly drawn),25.9µM*,-4.3%,-28.4%,46.4,/,23.1µM*
CC(=NCc1ccc2c(c1)OCO2)c1c(O)n(C)c(=O)n(C)c1=O,?,-4.0%,-23.5%,10.5,2.3%,?
COC(=O)C1=C(c2cccc(C#N)c2)C[C@@H]2CC[C@H]1N2C(=O)N1CCOCC1,-19.1%,1.0%,-2.1%,18.2,0.3%,?
O=Nc1c(-c2ccccc2)n(O)[n+]([O-])c1-c1ccccc1,?,-7.8%,-26.5%,-2.1,/,20.6µM*
CCC(=NCc1ccc2c(c1)OCO2)c1c(O)n(C)c(=O)n(C)c1=O,?,6.0%,-27.5%,-25.8,2.0%,20.6µM*
CCOP(=O)(OCC)C(Nc1cc(Cl)cc(Cl)c1)c1cccc(O)c1 (stereo not drawn),?,?,-50.1%,?,3.5%,?
O=c1[nH]c2ccccc2n1C1CCN(Cc2ccc(-c3nc4ccc(F)cc4nc3-c3ccccc3)cc2)CC1,4.11µM*,/,/,-61.2*,/,6.51µM*
CCOP(=O)(OCC)C(Nc1cccc(C(F)(F)F)c1)c1ccc(C)cc1 (stereo not drawn),?,?,-28.7%,-16.5,5.5%,18.4µM*
CSc1ncc(C(=O)Nc2ccc(Cl)cc2C(=O)c2ccccc2)c(C)n1,?,0.4%,-14.1%,/,6.2%,?
SMILES,TDP1 cell CPT,TGFb SMAD3 inh,HepG2 tox,IL1B secr inh,TDP1 inh,TDP1 cell noCPT
Cc1nn(-c2ccccc2)c2c1P(=O)(O)/C(=C1\N(C)c3ccccc3C1(C)C)C=N2,-23.2%,1.1%,-38.1%,?,1.9%,-2.1%
CCc1ccc(-n2c(SC(CC)C(=O)N(CC)CC)nc3n[nH]c(C)c3c2=N)cc1 (stereo not drawn),2.59µM*,?,-9.3%,/,2.8%,2.59µM*
Cc1ccccc1NC(=O)Cc1nc(COC(=O)c2cc([N+](=O)[O-])ccc2N)cs1,-1.7%,4.1%,-20.2%,-4.4,1.7%,?
COc1cccc(N2C(=O)NC(=O)C3(Cc4cc(C)ccc4N(C)C3)C2=O)c1 (stereo not drawn),?,?,-33.4%,1.7,7.3%,?
COC(=O)C1=C(c2ccccc2)C[C@@H]2CC[C@H]1N2C(=O)NCc1ccc(C(F)(F)F)cc1,?,-14.5%,-29.8%,-23.3,/,?
CCOC(=O)CNC(=O)CNC(=O)c1nn(-c2ccc(OC)c(Cl)c2)c(=O)c2ccccc12,?,6.3%,-15.7%,-2.0,1.1%,-4.6%
Cc1nn(C(C)(C)C)c(C)c1/C=N/OC(=O)Nc1ccc(Cl)cc1,?,?,-33.7%,-93.7*,-5.2%,?
Nc1c(C(=O)NCc2ccco2)c2nc3ccccc3nc2n1Cc1ccccc1,16.4µM*,11.2µM*,-53.4%,?,-2.5%,25.9µM*
C[n+]1cc(P(=S)(c2ccccc2)c2ccccc2)n2ccccc21,/,/,/,/,0.4%,/
CC(C)c1ccc(Cc2cnc(NC(=O)c3ccc4c(c3)CC(c3ccccc3)OC4=O)s2)cc1 (stereo not drawn),23.1µM*,-8.0%,-3.9%,/,3.7%,18.4µM*
CCCN(c1ccc(C(C)C)cc1)S(=O)(=O)c1ccc2c(c1)oc(=O)n2CC(=O)OCC,?,?,-41.4%,/,-8.1%,?
Cc1ccc(C)c(CN2CCC(n3nnc4cc(F)ccc43)CC2)c1,?,-15.1%,-4.4%,-23.4,7.1%,?
Cc1ccc2nc(-c3ccc(CN4CCC(n5c(=O)[nH]c6ccccc65)CC4)cc3)c(-c3ccccc3)nc2c1,8.2µM*,/,/,-73.9*,/,11.6µM*
COc1cc(=O)n2c(c1C(=O)N(C)Cc1nonc1C)CCN(C(=O)C1C(C)(C)C1(C)C)CC2,14.2%,/,/,/,/,-11.2%
Cc1cc(N(CCCl)CCCl)ccc1C=NNC(=O)c1cccnc1,10.3µM*,-7.8%,-32.4%,0.4,/,?
